Data: PubChem BioAssay (NCATS)
Values joined by “and” are separate entries in the source; they are usually repeats but may differ in a detail not shown here. Equal entries are not always repeated. Results filed as inconclusive are left out. Entries that show only a call come without a potency. Unmarked numbers belong to inactive results. Active and inactive are the calls of the source. Calls come from the whole dose curve; as a rule, active = well fitted curve in the direction sought with a large enough effect; inconclusive = small, poorly fitted or top-dose-only effect, or another doubt; inactive = no such curve, though single readings can be large; an effect the other way counts as inactive or inconclusive.

What was measured:
[1] = target: Cytochrome P450 3A7 (Homo sapiens) (UniProt P24462); assay: Cytochrome P450 family 3 subfamily A member 7 (CYP3A7) small molecule antagonists: luciferase biochemical qHTS assay (AID 1963596); note: nearly all actives have a fitted effect of over 40% in size
Outline: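 P450-Glo luminescent assay: CYP3A7 enzyme converts a proluciferin substrate to luciferin, detected by luciferase reagent; light proportional to activity. Compounds in DMSO preincubated 10 min with enzyme-substrate mix at room temperature, then NADPH regeneration added for 1 h.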

[2] = Viability qHTS for spleen associated tyrosine kinase inhibitor (SYKi) naive MV4-11 cells (AID 1963823); note: nearly all actives have a fitted effect of over 40% in size; note: potency is the fitted concentration of half-maximal effect
Outline: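 Read-out: CellTiter-Glo luminescence. Exposure: 72 hr, 37 C, 5% CO2, 95% humidity. Cells: MV4-11 without SYK inhibitor history, 500/well, qHTS format.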

[3] = Viability qHTS for spleen associated tyrosine kinase inhibitor (SYKi) drug resistant MV4-11 cells (AID 1963824); note: nearly all actives have a fitted effect of over 35% in size; note: potency is the fitted concentration of half-maximal effect
Outline: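 SYK-inhibitor-resistant MV4-11 AML cells were seeded at 500 per well onto compound and cultured 72 hours (37 °C, 5% CO2). CellTiter-Glo was then added, and after 10 min at room temperature, luminescence gave viability.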

[4] = Cellular viability qHTS for adrenocortical cancer (ACC) cell line SW-13 (AID 1963989); settings: SW-13 ACC cells viability, CellTiter-Glo, 48 h; activity (max response): active compounds read low; note: nearly all actives have a fitted effect of over 65% in size; note: potency is the fitted concentration of half-maximal effect;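 for activity (max response): cells grown in serum-free medium with ITS supplement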
Outline: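 48 h treatment, SW-13 in ITS/DMEM serum-free; doses up to 46 uM; readout CellTiter-Glo luminescence; curve fit four-parameter logistic.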

[5] = Cellular viability qHTS for adrenocortical cancer (ACC) cell line NCI-H295R (AID 1963990); note: nearly all actives have a fitted effect of over 60% in size
Outline: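 Compound titrations (up to 46 uM final) are applied to NCI-H295R cultures for 48 h at 37C. Viable cell number is estimated by CellTiter-Glo signal, normalised to DMSO and doxorubicin controls.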

Cytochrome P450 3A7 (Homo sapiens), sequence (P24462 whole entry, looked up): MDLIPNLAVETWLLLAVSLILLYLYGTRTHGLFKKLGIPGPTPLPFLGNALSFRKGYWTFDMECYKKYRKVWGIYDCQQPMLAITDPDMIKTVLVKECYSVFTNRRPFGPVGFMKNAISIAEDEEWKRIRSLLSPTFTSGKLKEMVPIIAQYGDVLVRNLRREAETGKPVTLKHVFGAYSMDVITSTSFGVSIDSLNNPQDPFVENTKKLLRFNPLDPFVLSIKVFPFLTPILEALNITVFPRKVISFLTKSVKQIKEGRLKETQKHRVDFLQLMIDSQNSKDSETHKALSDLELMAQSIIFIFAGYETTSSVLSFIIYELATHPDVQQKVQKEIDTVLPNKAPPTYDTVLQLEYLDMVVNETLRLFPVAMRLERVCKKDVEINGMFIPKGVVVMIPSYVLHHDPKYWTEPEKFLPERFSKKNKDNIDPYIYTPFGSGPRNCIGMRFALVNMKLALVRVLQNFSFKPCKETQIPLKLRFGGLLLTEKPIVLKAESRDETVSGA

SMILES | Potency [1] | Potency [2] | Potency [3] | activity (max response) [4] [%] | Potency [4] | Potency [5]
CCn1cc(C(=O)O)c(=O)c2cc3c(cc21)OCO3 | inactive | inactive | inactive | -2.41 | – | –
Cn1cc(-c2cnn3c(N)c(Br)c([C@@H]4CCCNC4)nc23)cn1 | inactive | 0.417 µM (active) | 731 nM (active) and 468 nM (active) | – | 12.6 µM (active) | –
CN(C)[C@@H]1C(=O)C(C(=O)NCN2CCCC2)=C(O)[C@@]2(O)C(=O)C3=C(O)c4c(O)cccc4[C@@](C)(O)C3C[C@@H]12 (stereo partly drawn) | inactive | inactive | inactive | -7.75 | – | inactive
CC(C(=O)O)c1cccc(Oc2ccccc2)c1 (stereo not drawn) | inactive | inactive | inactive | 9.95 | – | inactive
CCN(CC)CCNC(=O)c1ccc(N)cc1 | inactive | inactive | inactive | 13 | – | inactive
